These results are taken from PubChem BioAssay (NCATS).

Records with an inconclusive call do not appear. Where a call stands in place of a potency, no number is given. Calls of active or inactive are those of the source. Calls come from the whole dose curve; as a rule, active = well fitted inhibition curve with a large enough effect; inconclusive = small, poorly fitted or top-dose-only effect; inactive = flat fitted curve, though single readings scatter.

Sequence of Calcium and integrin-binding protein 1 (Homo sapiens) (Q99828 whole entry, looked up): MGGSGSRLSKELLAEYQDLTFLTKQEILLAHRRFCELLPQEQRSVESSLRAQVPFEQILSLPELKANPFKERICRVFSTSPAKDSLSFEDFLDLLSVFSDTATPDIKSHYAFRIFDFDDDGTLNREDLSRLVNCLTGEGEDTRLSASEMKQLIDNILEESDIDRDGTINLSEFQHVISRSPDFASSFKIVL

This experiment has as its target Calcium and integrin-binding protein 1 (Homo sapiens) (UniProt Q99828). Put plainly: Primary qHTS for Identification of Calcium Integrin Binding Protein 1 (CIB1) Competitor (AID 1508620). Note: top concentration of the series differs between compounds. The conditions noted are these: CIB1-GST / FITC-alphaIIb peptide fluorescence polarization; series mostly up to 114 µM. In outline:
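Fluorescence polarization competition: GST-tagged CIB1 (1 uM final) preincubated with compound 15 min at room temperature, then FITC-labelled alphaIIb peptide (100 nM final) added. After 15 min at room temperature, polarization read at Ex 480/Em 540.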
For orientation: Quantitative high-throughput screening tests each substance at several concentrations.
`O=C(Nc1ccc(-c2nc3ccccc3[nH]2)cc1)c1ccc2cc[nH]c2c1`: the Potency entry was “inactive”.

For the molecule `O=C(Nc1ccc(-c2ccccc2)nc1)c1cccs1`, the Potency entry was “inactive”.

Take `CC(=O)Nc1cccc(S(=O)(=O)N2CCN(S(=O)(=O)c3ccc4c(c3)OCCO4)CC2)c1`: the Potency result was “inactive”.

For `O=C(NC1CCCc2c1cnn2-c1ccc(F)cc1F)c1cnon1` (centres undefined), the Potency result was “inactive”.

Regarding `CC(=O)NC(C)c1cc(F)c2cccnc2c1O` (centres undefined), the Potency result is “inactive”.

On to `Fc1cccc(CNc2ncnc3ccc(-c4cccnc4)cc23)c1`, for which the Potency entry was “inactive”.

Regarding `COc1ccc(NC(=O)c2cnn3c(C)cc(C)nc23)cc1OC`, the Potency result is “inactive”.

In the case of `CC1=C(C(=O)Nc2ccc(C)cc2)C(c2ccccc2Br)N=C(Nc2nc3ccccc3o2)N1` (centres undefined), the Potency result was “inactive”.

As for `Cc1cc(C)nc(NCc2ccc(O)c3ncccc23)c1`, the Potency result is “inactive”.

`CN1CCN(Cc2cc(COCc3ccccc3)c3cccnc3c2O)CC1`: the Potency entry is “inactive”.

For the molecule `Cc1ccc(CC(=O)Nc2nc(-c3ccc4c(c3)CCN4C(=O)c3ccccc3C)c(C)s2)cc1C`, the Potency result is “inactive”.

As for `Cn1nnnc1Sc1ncnc2scc(-c3cccc([N+](=O)[O-])c3)c12`, the Potency result is “inactive”.

Consider `Cc1cc(NC(=O)Nc2nnc(-c3cccnc3)s2)ccc1Cl`, for which the Potency result is “inactive”.

For `Cc1ccc(OCCn2c(CCNC(=O)c3ccc(F)cc3F)nc3ccccc32)cc1`, the Potency entry is “inactive”.

On to `N/C(=N\c1nnc(-c2ccncc2)s1)Nc1ccc(Cl)c(Cl)c1`, for which the Potency result is “inactive”.

For the molecule `O=C1NC(=O)/C(=C/c2cccn2-c2ccc(P(=O)(O)O)cc2)N1`, the Potency entry is “inactive”.

On to `COc1ccc(C2=Nn3c(nnc3-c3ccccc3OC)SC2)cc1O[C@H]1CCOC1`, for which the Potency result is “inactive”.

In the case of `Cn1c2cc(Br)sc2c2cnn(Cc3c(F)cccc3Cl)c(=O)c21`, the Potency entry was “inactive”.

With `CC1=C(C(=O)NCc2ccccc2)C(c2ccccc2Br)N=C(Nc2nc3ccccc3o2)N1` (centres undefined), the Potency entry is “inactive”.

Regarding `O=C1CCc2cc(S(=O)(=O)Nc3cc(F)cc(Cl)c3)c(F)cc2N1`, the Potency entry was “inactive”.

With `Cc1cccc(CNc2ccnc(-c3cccc4ccccc34)n2)c1`, the Potency entry was “inactive”.

As to `O=C(Cn1cc(CNC(=O)c2ccccc2)nn1)Nc1cc(C(F)(F)F)ccc1Cl`, the Potency entry was “inactive”.

Regarding `CC(C)c1ccccc1-c1nc(NCC2CCN(c3cccnc3)CC2)c2ccccc2n1`, the Potency entry was “inactive”.

Turning to `Cc1ccc(OCCCn2c(CCNC(=O)C3CCCCC3)nc3ccccc32)cc1`, the Potency entry is “inactive”.
